TWEAK-Fn14 inh: blocks TWEAK-Fn14 interaction in a reporter cell assay; TWEAK-stimulated Fn14 reporter cells, luciferase luminescence, 8 h; inhibition, % at 10 µM; 360,000 tested, 2% active; AID 1159606; in the data active = inhibition above about 50%
HIF-2a inh: HIF-2a inhibition. 786-0 RCC cells HIF-2a reporter, luciferase luminescence, overnight. AID 624352. inhibition, % at 18.8 µM. 360,000 tested, 0.72% active;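 active = inhibition of the luminescence signal of 40% or more relative to plate controls, in a single-dose primary screen at 18.75 µM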
CF NFkB inh: cystic fibrosis NF-kB activation inhibition; 360,000 tested, 0.86% active; inhibition, % at 5 µM; AID 588850; KKLEB NF-kB-GFP reporter, PAF-induced, GFP fluorescence overnight;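 active = at least 50% inhibition at 5 µM, scaled per plate between neutral and stimulator controls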;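 note: PAF is a Pseudomonas aeruginosa culture filtrate used as stimulus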
KKLEB cytotox: reduces viability of KKLEB cystic fibrosis airway cells; activity change (cytotoxicity), % at 5 µM; KKLEB CF airway cells viability, ATPlite luminescence, overnight; stronger effect = lower value; cells stimulated with P. aeruginosa culture filtrate; 360,000 tested, 0.36% active;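 active = corrected activity change at or below -50% at 5 µM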
Peg3 promoter: reduces Peg3 promoter-driven luciferase expression in HeLa. 360,000 tested, 1.7% active. inhibition, % at 20 µM. HeLa PEG-Prom luciferase reporter, luminescence, overnight;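 active = inhibition of at least 50% at 20 µM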
TROY signal inh: TROY signaling inhibition. Q293 LMP1-TROYcd NF-kB luciferase reporter, 4 h. inhibition, % at 10 µM. 360,000 tested, 0.98% active;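 active = compounds whose plate-normalised and pattern-corrected inhibition of the luciferase reporter signal at the single screening dose is 50% or more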
Large screens that a line does not name were inactive. Compounds with a hit are over-represented: about 3.9% of the library has one in this group of screens.

COc1ccccc1OCCSc1nnnn1C1CCCCC1	none
COCCn1c(C)cc(C(=O)CSc2nc3ccccc3s2)c1C	TWEAK-Fn14 inh 51, TROY signal inh 60
N=c1oc2ccccc2cc1C(=O)Nc1ccccc1	TWEAK-Fn14 inh 78
O=C(Nc1nnc(SCc2ccc(F)cc2)s1)c1ccccn1	Peg3 promoter 64.6
COC(=O)CSc1ncnc2c1cnn2Cc1ccccc1	none
O=C(CN1CCN(S(=O)(=O)c2ccccc2)CC1)NC(=O)NCc1ccco1	TWEAK-Fn14 inh 94.5
COc1ccc(-n2cc(C#N)c(=O)n(Cc3ccc(F)cc3)c2=O)cc1	none
Cc1cccc(CN2C[C@]34CC[C@@H](C[C@@H]3S2(=O)=O)O4)c1	none
O=C(N/N=C/c1cc(Br)cc(Cl)c1O)c1ccc2c(c1)OCO2	Peg3 promoter 54.8
CC(C)c1ccccc1NC(=O)Nc1nc(C(N)Cc2ccc(C(F)(F)F)cc2)cs1 (centres undefined)	Peg3 promoter 108
COc1ccc2nc(C)cc(N/N=C/c3ccccc3)c2c1	Peg3 promoter 107
O=C(c1ccc2nc(-c3ccco3)c(-c3ccco3)nc2c1)N1CCN(c2ccccc2)CC1	none
Cc1ccccc1-c1nc2ccccc2c(=O)n1C1CCS(=O)(=O)C1 (centres undefined)	none
C[C@H](CO)N1C[C@H](C)[C@H](CN(C)C(=O)N[C@H](C)c2ccccc2)OCc2ccccc2-c2c(n(C)c3ccccc23)C1=O	none
NS(=O)(=O)c1ccc(CCNC(=O)CCCCCn2c(=S)[nH]c3ccc(Br)cc3c2=O)cc1	Peg3 promoter 62
Cn1ccc2c(-c3ccc(F)cc3F)cc3c(c21)C1CCC3C1 (centres undefined)	none
COCC(C)OC(=O)c1c(N)n(CC(C)C)c2nc3ccccc3nc12 (centres undefined)	TROY signal inh 58.2
COc1cccc(N2CCN(C(=S)Nc3ccccc3)CC2)c1	Peg3 promoter 110
O=C(N[C@@H](Cc1ccccc1)C(=O)CCl)OCc1ccccc1	Peg3 promoter 70
Cc1cc(C)c2nc(NNC(=O)c3cc(-c4cccs4)nc4ccccc34)sc2c1	Peg3 promoter 52
COc1ccccc1CNc1nc(NCc2ccc(C(C)C)cc2)c2sccc2n1	Peg3 promoter 95.3
CC(=O)Oc1ccc(C#C/C=C2\c3ccccc3C(=O)N2c2ccccc2)cc1	TWEAK-Fn14 inh 50.7
COC(=O)c1ccccc1NC(=O)c1cn(-c2ccc(C)c(C)c2)c(=O)c2ccccc12	Peg3 promoter 52.4
CC(=O)c1c(OC(=O)c2ccc(C)cc2)c2ccccc2n1C	none
O=C(COC(=O)c1cc(Cl)nc(Cl)c1)NCc1ccc2c(c1)OCO2	none
COC(=O)c1c(C)oc2ccc(N(C(=O)c3ccncc3)S(=O)(=O)c3ccc(C)cc3)cc12	TWEAK-Fn14 inh 56, TROY signal inh 59
O=C(CN1CCCCC1)N/N=C/c1ccc(Cl)cc1Cl	none
N#C/C(=C\Nc1ccccc1O)c1nc2ccccc2o1	TROY signal inh 52
CCn1c(SCC(=O)N/N=C/c2ccc(OC)c(OC)c2)nc2ccccc21	none
NNC(=O)CN1CCCc2ccccc21	TWEAK-Fn14 inh 69, TROY signal inh 71
Brc1ccc(-c2nc3ccc(Br)cn3c2Cc2ccccc2)cc1	none
Cc1ccc(N(C(=O)c2ccc(S(=O)(=O)N3CCOCC3)cc2)C2C=CS(=O)(=O)C2)cc1C (centres undefined)	none
O=C1OCc2ccc(NC(=O)c3sccc3Cl)cc21	none
O=C(Cc1cccs1)NCC1CCCO1 (centres undefined)	TWEAK-Fn14 inh 51
COc1ccc(NS(=O)(=O)c2cccc(C(=O)N3CCCC3)c2)cc1	Peg3 promoter 58
O=C(CC(=O)c1cc(Cl)ccc1O)c1ccccc1	none
CCOCCCNC(=O)Cn1cnc2c(cnn2-c2ccc(C)c(C)c2)c1=O	TWEAK-Fn14 inh 108.0
Cc1ccc(C(=O)N2c3ccccc3N(Cc3ccccc3)C(=O)C2(C)C)cc1	TWEAK-Fn14 inh 53
CCc1ccc(OCCCC(=O)Nc2ccc(S(=O)(=O)Nc3cc(C)nc(C)n3)cc2)cc1	TWEAK-Fn14 inh 55
COC1=C(c2ccccc2)C(=O)c2ccccc2C1=O	none
O=c1oc2c(O)c(O)cc3c(=O)oc4c(O)c(O)cc1c4c23	TWEAK-Fn14 inh 88
Cc1ccc(NC(=O)c2ncn(CCCN[C@H](C)c3cccc4ccccc34)n2)cc1C	Peg3 promoter 85
CN(C)CC(O)c1ccc(C=Cc2ccc(Cl)cc2)cc1 (centres undefined)	Peg3 promoter 103.5
O=C(CSc1cccc2cccnc12)N1CCCC1	TWEAK-Fn14 inh 67
CN(C)c1ccc(C=Nc2ccc(N(C)C)cc2)cc1	none
Cc1sc2ncnc(Nc3ccccc3)c2c1C	none
NCCNc1cc(N2CCCC2)ccc1[N+](=O)[O-]	none
O=C(Nc1ccc2c(c1)OCCO2)C1CCCN1C(=O)Nc1ccc(F)cc1 (centres undefined)	TWEAK-Fn14 inh 59
COc1cc(C)ccc1OCC(=O)Nc1ccccc1N1CCOCC1	none
COc1cccc(/C=C/C(=O)OCC(=O)NC2CCCCCC2)c1	none
CCOC(=O)c1c(N2C(=O)C3C4C=CC(O4)C3C2=O)sc2c1CCCC2 (centres undefined)	Peg3 promoter 51
O=C(NCc1ccccc1)C1=C[C@H](C2CCCCC2)C[C@H](OCc2ccc(CO)cc2)O1	CF NFkB inh 56, KKLEB cytotox -53
COc1ccc(/C=C2/CCc3ccccc3C2=O)cc1OC	none
O=C(O)C1Cc2ccccc2CN1S(=O)(=O)c1ccc(Cl)cc1 (centres undefined)	CF NFkB inh 59, KKLEB cytotox -78
Cc1ccsc1C(=O)N1CCC1(C)C(=O)NCc1cccc2ccccc12 (centres undefined)	none
COc1ccc(C2CC(c3cccs3)=NN2C(=O)c2ccccc2)cc1OC (centres undefined)	none
